Screens (PubChem BioAssay)
MBNL1-CUG inh: qHTS Assay for Inhibitors of MBNL1-poly(CUG) RNA binding; 280,000 tested, 0.036% active; AID 2675, 2010; Muscleblind-like protein 1 (Homo sapiens), Q9NR56; Potency, µM (top dose mostly 57.5 µM), without a hit: at the top dose activity change, negative = inhibition, actives largely listed as inhibitors; TR-FRET MBNL1-His/biotin-(CUG)12 binding, 665/545 ratio; active = well fitted inhibition curve with a large enough effect in the signal ratio, with a control signal flat, not every such curve was filed as active; inconclusive = small, poorly fitted or top-dose-only effect, or effect the other way, or a change in a side signal; inactive = no such curve, though single readings can be large or run the other way; the % refers to the signal ratio; note: % is set by controls: 0 for no effect and ±100 for the full control effect
Target sequence (Q9NR56 whole entry, looked up): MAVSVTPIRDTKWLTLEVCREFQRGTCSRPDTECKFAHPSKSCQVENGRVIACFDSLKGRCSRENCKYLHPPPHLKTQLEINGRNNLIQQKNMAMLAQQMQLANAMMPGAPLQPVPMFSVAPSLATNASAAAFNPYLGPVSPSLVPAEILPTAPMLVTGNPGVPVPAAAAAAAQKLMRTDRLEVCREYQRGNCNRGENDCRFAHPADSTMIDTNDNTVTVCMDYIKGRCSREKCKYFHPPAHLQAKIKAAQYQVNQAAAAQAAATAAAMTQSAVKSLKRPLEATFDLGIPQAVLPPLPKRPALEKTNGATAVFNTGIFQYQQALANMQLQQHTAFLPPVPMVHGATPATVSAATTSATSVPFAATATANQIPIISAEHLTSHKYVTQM
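Ratiometric TR-FRET (665 over 545 nm, excitation 340 nm) tracks disruption of MBNL1-His/biotin-(CUG)12 complex after 60 min at room temperature, with compounds at 92 nM to 58 uM final.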
aSyn yeast inh: qHTS of alpha-syn Inhibitors; Yeast expressing alpha-synuclein, growth rescue, BacTiter-Glo, 24 h; Potency, µM (titrated, usually from 46.1 µM), for inactives: top-dose growth rescue (activation), usual class: activators; 370,000 tested, 0.14% active; note: % of control where 0% means no effect; nearly all actives have a fitted effect of over 65% in size
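Rescue of yeast growth: cells expressing toxic alpha-synuclein, induced in galactose at OD600 0.02, incubated with compound 24 h at 30 C. ATP luminescence quantified growth; inhibitors of toxicity appear as activators.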
Abeta yeast res: qHTS for compounds that reverse cellular toxicity of Amyloid beta (A-beta) peptide in yeast: Primary Screen. yeast expressing A-beta42, growth rescue, OD600, 48 h; response scale: 0% DMSO, 100% iron-clioquinol control. 410,000 tested, 0.063% active. Potency, µM (series often up to 46.1 µM), actives largely listed as activators; note: nearly all actives have a fitted effect of over 55% in size
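Growth rescue measured by 600 nm absorbance after 48 h yeast culture at 30 C with compound. Values normalized between DMSO and an equimolar ferric chloride plus clioquinol control.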
FUS suppressor: qHTS for Suppressors of FUS Proteinopathy: Primary screen using FUS-linked yeast assay. S. cerevisiae FUS-expressing, growth rescue, OD600, 24 h. AID 1347120, 2019. Potency, µM (doses to about 76.6 µM), actives largely listed as activators. 390,000 tested, 0.24% active;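 note: plate controls were DMSO vehicle for no effect and reference control for full effect; nearly all actives have a fitted effect of over 55% in size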
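Absorbance at 600 nm, taken 24hr after compound addition, measured rescue of FUS-yeast growth at 30C. Induction used 2% galactose with seeding at OD 0.005. Controls: CP55940 from 92uM final, DMSO only.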
Glioma ERSR ind: qHTS for Inducers of the Endoplasmic Reticulum Stress Response (ERSR) in Human Glioma: qHTS; Potency, µM, for the others: at the top dose activation, actives largely listed as activators; 420,000 tested, 0.02% active; AID 602332, 2012; U87-MG GRP78 promoter luciferase reporter, 16 h; note: series mostly up to about 76 µM; % of control where 0% means no effect; nearly all actives have a fitted effect of over 35% in size
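Stably transfected U87-MG glioma cells carrying a GRP78-based luciferase sensor; 16 h compound incubation. Luminescence end-point read 10 min after Bright-Glo addition at room temperature.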
TDP-43 yeast inh: qHTS of TDP-43 Inhibitors; TDP-43 expressing yeast growth rescue, BacTiter-Glo, 24 h; Potency, µM (titrated, usually from 46.1 µM), for inactives: at the highest dose growth rescue (activation), usual class: activators; 410,000 tested, 1.8% active; AID 652104, 2013; note: % of control where 0% means no effect; nearly all actives have a fitted effect of over 50% in size
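Yeast cells expressing TDP-43 under galactose induction are exposed to compounds for 24 hr at 30 deg C. BacTiter-Glo luminescence measures growth, so protective compounds score as activators.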
* = called active by the depositor; i = inactive; ? = inconclusive; · = not tested or not shown; [ ] = dose if it differs, or a comment. The list is not random: actives were taken first. Their share in the collection is about 2%. Unless noted, calls come from the whole dose curve; as a rule, active = well fitted curve in the direction sought with a large enough effect; inconclusive = small, poorly fitted or top-dose-only effect, or another doubt; inactive = no such curve, though single readings can be large; an effect the other way counts as inactive or inconclusive. Potency is the fitted concentration of half-maximal effect.

SMILES	MBNL1-CUG inh	aSyn yeast inh	Abeta yeast res	FUS suppressor	Glioma ERSR ind	TDP-43 yeast inh
CCn1ccc2c(OCC(=O)Nc3ccc(C)c(Cl)c3)cccc2c1=O	·	·	i	?	-3%	22µM*
c1ccc(Cn2c(-c3cncs3)nc3ccccc32)cc1	-4%	-11%	i	i	10%	7.9µM*
O=C1C=C(NCc2ccccc2)CCC1	-7%	-2%	i	·	-4%	-8%
O=C(C1CCN(c2cncnc2)CC1)N1CCCC1	·	·	·	i	·	·
N#Cc1c(N)nc2c(c1-c1ccc3c(c1)OCO3)CCc1ccccc1-2	·	8%	i	i	-2%	32µM*
COC(=O)c1cc(-c2c(C)noc2C)c(=O)n2c1CCC2	·	·	·	i	·	·
CC(=O)Nc1ccc(/C=C/c2nc3ccccc3s2)cc1	·	?	·	·	-2%	·
CN(C)c1cccc(NC(=O)c2cccc3c(-c4ccc(F)c(F)c4)coc23)c1	·	4%	i	i	0%	14µM*
O=C(Cn1ncc(Cl)c(Cl)c1=O)c1ccc2c(c1)OCCO2	·	?	i	·	-12%	22µM*
Cc1ccc(C2CC2c2n[nH]c(=S)n2-c2cccc(Cl)c2)cc1 (configuration not stated)	-4%	9%	i	i	-3%	35µM*
COc1cccc(NC(=S)NC(=O)c2cncc(Br)c2)c1	·	-7%	?	i	3%	13µM*
COc1ccc(CC(=O)NC(=S)Nc2cccc(C)c2)cc1	·	18%	i	i	15%	-6%
COc1ccc2ncc(S(=O)(=O)c3ccccc3)c(N3CCC4(CC3)OCCO4)c2c1	17%	7%	i	i	-5%	18µM*
CC(=O)Nc1ccccc1-c1nc(CNC(=O)c2cccc(-n3cccn3)c2)c(C)o1	·	·	·	·	-2%	·
Cc1ccc(C)c(NC(=O)N2CCc3ccccc3C2)c1	-3%	3%	i	i	4%	20µM*
Cc1ccc(Cl)cc1-n1ncc2c(NC3CCCCC3)ncnc21	·	·	i	i	-3%	13µM*
N#Cc1ccc(Nc2nc(-c3ccccc3)cs2)cc1	·	0%	i	i	2%	3.2µM*
Cc1cccc(N2CCN(C(=O)c3ccncc3)CC2)c1C	0%	3%	i	i	-4%	26%
O=C(Nc1ccc(Cl)cc1)N1CCC(c2nc(-c3ccccc3Cl)no2)CC1	-4%	14%	i	i	-3%	18µM*
COc1cccc(-n2c(SC)nnc2C2CCN(CCC(C)c3ccc(C)o3)CC2)c1 (configuration not stated)	·	·	·	·	-6%	·
COc1ccc(-c2nnc(NC(=O)c3ccccc3C)o2)cc1	-7%	?	i	i	0%	?
CC(=O)c1ccc(NC(=O)Cn2c(-n3nc(C)cc3C)nc(C)c(C)c2=O)cc1	·	·	i	i	2%	27%
FC(F)(F)c1cc(CNC2CCC23CCC(c2ccccc2)CC3)ccc1Cl (configuration not stated)	·	·	·	i	·	·
COc1ccc(OCC(O)CNc2ccc(Br)cc2)cc1 (configuration not stated)	-2%	21%	i	i	0%	11µM*
Cc1cccc(Cn2c(=O)oc3ccc(C)cc32)c1	2%	4%	i	i	-6%	20µM*
SMILES	MBNL1-CUG inh	aSyn yeast inh	Abeta yeast res	FUS suppressor	Glioma ERSR ind	TDP-43 yeast inh
COCC(=O)Nc1cc(C(=O)N2CCCCC2c2nccs2)c2c(c1)nc(-c1ccncc1)n2C (configuration not stated)	·	·	·	·	-3%	·
COc1cccc(OC)c1C1=CC(=O)C[C@H](c2ccc3c(c2)OCO3)C1	·	-6%	i	i	-6%	?
C(=N\Nc1nc(Nc2ccccc2)nc(N2CCOCC2)n1)/c1c[nH]c2ccccc12	19%	5%	i	28µM*	7%	0%
O=C(CCS(=O)(=O)c1nc(-c2ccc3c(c2)OCO3)cc(C(F)(F)F)n1)Nc1ccccc1F	·	·	i	i	?	22µM*
COc1ccccc1CN(C)CC(=O)Nc1cccc(S(=O)(=O)N2CCCCC2)c1	·	1%	i	i	-3%	3.2µM*
Cc1cc(Nc2ccc(Cl)cc2)n(-c2cccc(Cl)c2)n1	3%	9%	i	i	-7%	22µM*
CCN1C(=O)c2ccccc2C1Nc1cccc(OCCN2CCCCC2)c1 (configuration not stated)	·	·	·	·	-3%	·
O=C(CSc1nc2ccccc2nc1Cc1ccc(Cl)cc1)N1CCCCC1	·	·	i	?	-3%	10%
COc1ccc(C(C)=O)cc1COC(=O)c1ccc(OCc2c(C)noc2C)cc1	1%	4%	i	i	-13%	12%
O=C(NCc1cccs1)C1CCN(S(=O)(=O)c2ccc([N+](=O)[O-])cc2)CC1	·	·	·	i	·	·
CCCCCCCCN1C(=O)[C@@H](CC(=O)N2CCOCC2)C[C@@]2(C(=O)OC)C1=C[C@H](C(C)C)O[C@@H]2C1CC1	·	·	·	8.9µM*	·	·
Cc1ccc(NC(=S)NCc2ccc3c(c2)OCO3)cc1	?	-3%	i	i	-3%	22µM*
O=C1CC(c2ccccc2)=NO1	·	16µM*	i	i	-2%	10µM*
